This passage reports manual score results from PubChem BioAssay AID623911 (Vanderbilt High Throughput Screening Facility, 2012).

Structures are written as SMILES. Screen size: about 2,100 compounds; about 770 (37%) were called active.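 The calls were made as follows: active = by-eye trace score of 1 for enhancers or -1 for inhibitors, so actives lie on both sides (some results past the limit were not filed as active); inactive = score 0, or 3 fluorescent, or 4 baseline rise.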 The list shows a part of the results.

This test deals with G protein-activated inward rectifier potassium channel 2 (Homo sapiens) + G protein-activated inward rectifier potassium channel 1 (Homo sapiens) (UniProt P48051+P48549). Nature of the test: GIRK1/2 thallium flux modulators, retest, confirmation, cell-based, HEK293 rmGlu8/hGIRK1/2, FluoZin-2 (AID 623911). Conditions: HEK293 rmGlu8/hGIRK1/2, thallium flux FluoZin-2; actives lie on both sides.
G protein-activated inward rectifier potassium channel 2 (Homo sapiens) + G protein-activated inward rectifier potassium channel 1 (Homo sapiens), sequence (P48051 whole entry, looked up): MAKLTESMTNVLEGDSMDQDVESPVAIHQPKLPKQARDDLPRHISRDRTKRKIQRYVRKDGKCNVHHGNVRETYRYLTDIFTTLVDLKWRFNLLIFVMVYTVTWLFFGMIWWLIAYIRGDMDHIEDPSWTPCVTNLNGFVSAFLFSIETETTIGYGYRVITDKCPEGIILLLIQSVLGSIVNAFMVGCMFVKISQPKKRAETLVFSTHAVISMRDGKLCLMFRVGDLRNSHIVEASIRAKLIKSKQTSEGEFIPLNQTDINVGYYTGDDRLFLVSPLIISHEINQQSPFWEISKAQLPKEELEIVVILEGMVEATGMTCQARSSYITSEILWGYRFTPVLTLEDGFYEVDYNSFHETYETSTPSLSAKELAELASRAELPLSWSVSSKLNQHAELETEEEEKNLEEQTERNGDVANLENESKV
G protein-activated inward rectifier potassium channel 2 (Homo sapiens) + G protein-activated inward rectifier potassium channel 1 (Homo sapiens), sequence (P48549 whole entry, looked up): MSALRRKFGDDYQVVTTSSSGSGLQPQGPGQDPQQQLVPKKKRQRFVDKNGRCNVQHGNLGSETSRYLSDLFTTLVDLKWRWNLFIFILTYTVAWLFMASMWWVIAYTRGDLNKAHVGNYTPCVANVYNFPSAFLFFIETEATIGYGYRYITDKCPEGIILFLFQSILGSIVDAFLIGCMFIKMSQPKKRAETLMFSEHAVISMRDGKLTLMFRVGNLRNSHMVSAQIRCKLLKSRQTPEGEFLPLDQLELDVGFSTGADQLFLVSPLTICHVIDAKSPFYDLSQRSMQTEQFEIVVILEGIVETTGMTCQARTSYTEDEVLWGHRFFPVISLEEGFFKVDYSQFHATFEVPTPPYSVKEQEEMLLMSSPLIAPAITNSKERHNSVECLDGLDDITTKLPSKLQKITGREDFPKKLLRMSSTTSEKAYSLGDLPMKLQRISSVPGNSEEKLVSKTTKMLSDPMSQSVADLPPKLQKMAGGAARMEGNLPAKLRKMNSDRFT
For the compound `c1ccc2c(CNC3CCCCC3)c[nH]c2c1`, the manual score was -1 (active).
Take `O=c1[nH]c(=S)n(CCC2=CCCCC2)c(O)c1C=NCCCn1ccnc1`: the manual score is 3 (inactive).
As for `CC(C)N1C(=O)/C(=C/C=C/c2ccco2)C(=O)N(Cc2ccco2)C1=O`, the manual score is 0 (inactive).
Regarding `CN1/C(=C\C=C\C2=[N+](C)c3ccc4ccccc4c3C2(C)C)C(C)(C)c2ccccc21`, the manual score was 3 (inactive).
For `Cc1ccccc1C1=NCC(=S)Nc2ccc(Cl)cc21` the value was 0 (inactive); for `Cc1ccc(-c2nc(N(C)C3CCN(C)CC3)c3ccccc3n2)cc1`, 0 (inactive).
For `O=C(Nc1ccc(Cl)cc1)Nc1nccs1` the value was 1 (active); for `CC(C)Oc1cc(-n2c(=S)[nH]c3ccccc3c2=O)c(Cl)cc1Cl`, 1 (active).
As for `Cc1nn(C)cc1/C=C1/CC2C3CC=C4CC(O)CCC4(C)C3CCC2(C)C1=O` (stereo not given), the manual score is -1 (active).
Consider `O=C(c1cc2ccccn2n1)N1CCC2(CC1)OCCO2`, for which the manual score was 0 (inactive).
Consider `N=c1sc2c(n1Cc1ccccc1)CCCC2`, for which the manual score is -1 (active).
As for `Cc1ccc2nc(N3CCC(C(=O)N4CCC5(CC4)OCCO5)CC3)sc2c1`, the manual score was 0 (inactive).
For the compound `O=c1cc(C(F)(F)F)c2cc3c4c(c2o1)CCCN4CCC3`, the manual score was 3 (inactive).
As for `Cn1cccc1CNCCc1ccccc1`, the manual score was 0 (inactive).
With `Cc1ccc(OCC(=O)NCCN2CCN(C(=O)COc3ccc(C)cc3)CC2)cc1`, the manual score was 0 (inactive).
Regarding `CCN1/C(=C\C=C\C2=[N+](CC)c3ccccc3C2(C)C)C(C)(C)c2ccccc21`, the manual score was 3 (inactive).
`CCOC(=O)C(O)(c1ccc(N(CC)S(=O)(=O)c2ccc(C)cc2)cc1)C(F)(F)F` (stereo not given): the manual score is -1 (active).
As to `S=C1CN=C(c2ccccc2)c2cc(Cl)ccc2N1`, the manual score was 0 (inactive).
Consider `Nc1c(C(=O)OC2CCCCC2)c2nc3ccccc3nc2n1CC1CCCO1` (stereo not given), for which the manual score was 0 (inactive).
For `CCOC(=O)C1=C(NC(=S)NC(=O)c2ccccc2)c2ccccc2CC12CCCC2`, the manual score is 0 (inactive).
With `COc1cc(-n2c(=S)[nH]c3ccccc3c2=O)c(Cl)cc1Cl`, the manual score was 1 (active).
In the case of `C/C(=N\Nc1ccccc1)c1c(O)n(C)c(=O)n(C)c1=O` it was 0 (inactive); in that of `CC(C)CCn1c(=O)c(C(=O)Nc2ccccc2S(N)(=O)=O)c(O)c2ccccc21`, 0 (inactive).
`CCCCn1c(C)c(C(=O)OCC)c2c(CN3CCOCC3)c(O)ccc21`: the manual score is -1 (active).
Consider `CC/C(=C\C=C\[C@@H]1C=C[C@@H]2CCC[C@H]2[C@@H]1C(=O)c1ccc[nH]1)[C@@H]1O[C@@H]([C@@H](C)C(=O)O)CC[C@@H]1C`, for which the manual score is 0 (inactive).
Take `O=C(Cc1ccccc1)N1CCN(C/C=C/c2ccccc2)CC1`: the manual score was 0 (inactive).
In the case of `CC(=NCC1CCCO1)c1c(O)n(-c2ccc(C)cc2)c(=O)[nH]c1=O` (stereo not given) it was 0 (inactive); in that of `O=C(c1ccccc1)c1cn(CC(=O)N2CCOCC2)c2ccccc12`, 0 (inactive); in that of `CCN(c1ccc(C(O)(C(=O)OC)C(F)(F)F)cc1)S(=O)(=O)c1ccc(C)cc1` (stereo not given), -1 (active).
As to `CNC(=O)OCCc1nccn1C`, the manual score is 0 (inactive).
For `Fc1ccc(NC2=NCCS2)cc1Cl` the value was 0 (inactive); for `S=C1CN=C(c2ccccc2Cl)c2cc(Cl)ccc2N1`, 1 (active); for `C=CCOC(=O)COc1cc(C)cc2oc(=O)c3c(c12)CCC3`, 0 (inactive).
In the case of `COc1ccc(CC2C(=O)NC(=O)NC2=O)c(OC)c1` it was 0 (inactive); in that of `CCN(CC)CCNCC(=O)Nc1ccc(Cl)cc1C(=O)c1ccccc1`, -1 (active).
